Results filed as inconclusive are left out. Calls of active or inactive are those of the source. Unless noted, the call rests on the fitted dose curve; in most records, active means well fitted curve in the direction sought with a large enough effect in the repeat runs; inconclusive means weak or mixed curves; inactive means no such curve, though single readings can be large; an effect the other way counts as inactive or inconclusive.
Key:
[1] = target: Estrogen receptor beta (Homo sapiens) (UniProt Q92731); assay: qHTS assay to identify small molecule agonists of the estrogen receptor beta (ER-beta) signaling pathway (AID 1259377; active means well fitted activation curve with a large enough effect in the signal ratio in the repeat runs, not every such curve was filed as active; the % refers to the signal ratio)
Method in brief: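 Ratiometric beta-lactamase FRET read-out came after 2 h substrate loading at room temperature. It followed 16 h compound treatment at 37C of GripTite HEK293T cells carrying a UAS-bla reporter, plated in 2% charcoal-stripped FBS medium.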

[2] = qHTS assay to identify small molecule agonists of the androgen receptor (AR) signaling pathway in the presence of an antagonist - cell viability counter screen (AID 1259379);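 further: MDA-kb2 human breast cancer cells carrying an MMTV luciferase reporter; series mostly up to about 92 µM; nearly all actives have a fitted effect of over 25% in size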
Method in brief: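 Each compound was tested at 15 concentrations on MDA-kb2 cells in the presence of 3.0uM nilutamide. Viability was measured by CellTiter-Fluor fluorescence after a 16 hr incubation at 37C in a CO2-free atmosphere.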

[3] = qHTS assay to identify small molecule agonists of the estrogen receptor beta (ER-beta) signaling pathway - cell viability counter screen (AID 1259380); further: nearly all actives have a fitted effect of over 30% in size
Method in brief: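 Compounds dissolved in DMSO were pin-transferred onto ER-beta-UAS-bla HEK293T cells that had settled 6 hr, and exposure ran 16 hr at 37C. Following the reporter read, CellTiter-Glo luminescence after 30 min at room temperature indicated cytotoxicity.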

[4] = qHTS assay to identify small molecule antagonists of the estrogen receptor beta (ER-beta) signaling pathway - cell viability counter screen (AID 1259382); further: series mostly up to about 92 µM; nearly all actives have a fitted effect of over 55% in size
Method in brief: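 CellTiter-Glo ATP luminescence measured after the LiveBLAzer read in the same wells; ER-beta-UAS-bla HEK293T cells, 16 hr compound treatment with 1nM 17-beta-estradiol agonist at 37C, 5% CO2.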

[5] = target: Estrogen receptor (Homo sapiens) (UniProt P03372); assay: qHTS assay to identify small molecule agonists of the estrogen receptor alpha (ER-alpha) signaling pathway in the presence of an antagonist (AID 1259383; calls by dose curve; further: top concentration of the series differs between compounds; nearly all actives have a fitted effect of over 15% in size)
Method in brief: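 Luminescent ERE-luciferase reporter, VM7Luc4E2 cells (endogenous ER-alpha); 10.0nM ICI-182,780 final; 15-point compound titration; 22hr at 37C; ONE-Glo, 30min RT.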

[6] = qHTS assay to identify small molecule agonists of the estrogen receptor alpha (ER-alpha) signaling pathway in the presence of an antagonist - cell viability counter screen (AID 1259386);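 further: series mostly up to about 92 µM; cells exposed to compounds for 22 h at 37 °C before the viability read; nearly all actives have a fitted effect of over 30% in size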
Method in brief: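 Using estrogen-depleted VM7Luc4E2 cells, the 15-concentration compound series was applied together with 10.0nM ICI-182,780 and incubated 22hr at 37C/5% CO2. Cell viability was then scored by CellTiter-Fluor.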

[7] = target: Progesterone receptor (Homo sapiens) (UniProt P06401); assay: qHTS assay to identify small molecule agonists of the progesterone receptor (PR) signaling pathway (AID 1346784; calls by dose curve; further: nearly all actives have a fitted effect of over 30% in size)
Method in brief: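 Agonist qHTS: compounds pinned onto 3,000 PR-UAS-bla HEK 293T cells per well in charcoal-stripped serum medium, 16hr at 37C, then beta-lactamase activity measured by LiveBLAzer FRET fluorescence after 2 hours at room temperature.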

[8] = target: Progesterone receptor (Homo sapiens) (UniProt P06401); assay: qHTS assay to identify small molecule antagonists of the progesterone receptor (PR) signaling pathway (AID 1346795; active means well fitted inhibition curve with a large enough effect in the signal ratio in the repeat runs, not every such curve was filed as active; the % refers to the signal ratio)
Method in brief: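 Antagonist mode with agonist R5020 at 1 nM final and 16 hr incubation at 37C. Reporter was beta-lactamase driven by UAS in HEK293T (PR-UAS-bla), 2% charcoal-stripped serum; signal from LiveBLAzer FRET substrate, 2 hr at room temperature.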

[9] = qHTS assay to identify small molecule antagonists of the progesterone receptor (PR) signaling pathway - cell viability counter screen (AID 1346798); further: series mostly up to about 92 µM; nearly all actives have a fitted effect of over 50% in size
Method in brief: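 Cytotoxicity read as CellTiter-Glo luminescence (30 min, room temperature) in the same wells as the beta-lactamase readout. HEK293T PR-UAS-bla cells in charcoal-stripped 2% FBS received compound and R5020, then 16 h at 37C, 5% CO2.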

[10] = qHTS assay to identify small molecule agonists of the progesterone receptor (PR) signaling pathway - cell viability counter screen (AID 1346799; calls by dose curve; further: nearly all actives have a fitted effect of over 45% in size)
Method in brief: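 Cytotoxicity measured by CellTiter-Glo luminescence (30 min, RT) in the same wells as the PR beta-lactamase agonist read. Those HEK293T cells had 16 h compound treatment at 37 C in 2% charcoal-stripped FBS medium.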

[11] = qHTS assay to identify small molecule antagonists of the TGF-beta/Smad signaling pathway - cell viability counter screen (AID 1346824); further: nearly all actives have a fitted effect of over 50% in size
Method in brief: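 SBE-bla HEK 293T cells, incubated overnight, then compound plus 0.25 ng/mL TGF-beta1 (stock added) for 5 hr at 37 C. Viability was read in the same wells by CellTiter-Glo luminescence after 30 min at room temperature.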

[12] = qHTS assay to identify small molecule agonists of the TGF-beta/Smad signaling pathway - cell viability counter screen (AID 1346829); further: top concentration of the series differs between compounds; nearly all actives have a fitted effect of over 45% in size
Method in brief: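 Tox21 qHTS format: SBE-bla HEK 293T cells treated with DMSO-dissolved compounds for 5 hr; CellTiter-Glo luminescence after 30 min at room temperature.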

[13] = qHTS assay to identify small molecule agonists of the TGF-beta/Smad signaling pathway (AID 1346859; active means well fitted activation curve with a large enough effect in the signal ratio in the repeat runs, not every such curve was filed as active; the % refers to the signal ratio; further: series mostly up to about 77 µM)
Method in brief: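 Fluorescence (ex 405 nm; em 460 and 530 nm) was read 2 h after LiveBLAzer FRET substrate at RT. The preceding compound treatment of overnight-plated SBE-bla HEK293T cells lasted 5 h at 37 C.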

[14] = target: Thyrotropin-releasing hormone receptor (Homo sapiens) (UniProt P34981); assay: qHTS assay to identify small molecule antagonists of the thyrotropin-releasing hormone receptor (TRHR) signaling pathway (AID 1346877; active means well fitted inhibition curve with a large enough effect in the repeat runs, not every such curve was filed as active; further: series mostly up to about 51 µM)
Method in brief: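 Calcium signal in dye-loaded TRHR/HEK293 cells; compounds added 5 min before TRH (1 nM final); fluorescence monitored 3 min at 1 s steps.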

[15] = target: Thyrotropin-releasing hormone receptor (Homo sapiens) (UniProt P34981); assay: qHTS assay to identify small molecule agonists of the thyrotropin-releasing hormone receptor (TRHR) signaling pathway (AID 1346891; calls by dose curve; further: series mostly up to about 58 µM)
Method in brief: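 Agonist-mode intracellular calcium readout: kinetic fluorescence over 3 min at 1 s intervals after compound addition to TRHR-HEK293 cells (18 h seeded, 2 h dye-loaded at 37 C). Fifteen concentrations, triplicates.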

[16] = Human pregnane X receptor (PXR) small molecule agonists, qHTS cell viability counter screen (AID 1346977); further: nearly all actives have a fitted effect of over 50% in size
Method in brief: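 Same-well viability read: CellTiter-Fluor added after 23 hr compound exposure, fluorescence measured 1 hr later. Cells were PXR-Luc HepG2 seeded at 2,000/well in 5% charcoal-stripped FBS medium, rested 5 hr before dosing at 37 C.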

[17] = qHTS assay to identify small molecule agonists or antagonists of the thyroid stimulating hormone receptor (TSHR) signaling pathway - wild type cell line counter screen (AID 1259384; calls by dose curve)
Method in brief: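 Wild-type Hek293 cells, 800/well, 18 h at 37C, then compound with Ro20-1724 for 30 min RT. cAMP by HTRF (cAMP-d2/anti-cAMP cryptate), 1 h RT, fluorescence read. 15 concentrations, triplicates.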

[18] = target: Thyrotropin receptor (Homo sapiens) (UniProt P16473); assay: qHTS assay to identify small molecule antagonists of the thyroid stimulating hormone receptor (TSHR) signaling pathway (AID 1259385; calls by dose curve; further: nearly all actives have a fitted effect of over 20% in size)
Method in brief: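 TSHR-HEK293 cells (800/well) plated 18 h, then compounds with Ro20-1724 and TSH at 1.5 ng/mL final, 30 min at room temperature. cAMP quantified by HTRF (cAMP-d2/anti-cAMP-cryptate, 1 h); 15 concentrations in triplicate.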

[19] = target: Androgen receptor (Homo sapiens) (UniProt P10275); assay: qHTS assay to identify small molecule agonists of the androgen receptor (AR) signaling pathway in the presence of an antagonist (AID 1259381; calls by dose curve; further: nearly all actives have a fitted effect of over 15% in size)
Method in brief: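 Plated MDA-kb2 cells (3,000/well) were pre-incubated 5hr, given nilutamide (3.0uM final) or buffer, then dosed with compounds in DMSO at 15 concentrations. Luciferase activity was quantified by luminescence after 16hr at 37C.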

[20] = target: Estrogen receptor beta (Homo sapiens) (UniProt Q92731); assay: qHTS assay to identify small molecule antagonists of the estrogen receptor beta (ER-beta) signaling pathway (AID 1259378; active means well fitted inhibition curve with a large enough effect in the signal ratio in the repeat runs, not every such curve was filed as active; the % refers to the signal ratio)
Method in brief: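 ER-beta-UAS-bla HEK293T cells in 2% charcoal-stripped FBS medium treated with compound plus 1nM final 17-beta-estradiol for 16 hr at 37C. Beta-lactamase reporter read by FRET substrate fluorescence after 2 hours at room temperature.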

Measured: Potency

Sequence of Estrogen receptor beta (Homo sapiens) (Q92731 whole entry, looked up): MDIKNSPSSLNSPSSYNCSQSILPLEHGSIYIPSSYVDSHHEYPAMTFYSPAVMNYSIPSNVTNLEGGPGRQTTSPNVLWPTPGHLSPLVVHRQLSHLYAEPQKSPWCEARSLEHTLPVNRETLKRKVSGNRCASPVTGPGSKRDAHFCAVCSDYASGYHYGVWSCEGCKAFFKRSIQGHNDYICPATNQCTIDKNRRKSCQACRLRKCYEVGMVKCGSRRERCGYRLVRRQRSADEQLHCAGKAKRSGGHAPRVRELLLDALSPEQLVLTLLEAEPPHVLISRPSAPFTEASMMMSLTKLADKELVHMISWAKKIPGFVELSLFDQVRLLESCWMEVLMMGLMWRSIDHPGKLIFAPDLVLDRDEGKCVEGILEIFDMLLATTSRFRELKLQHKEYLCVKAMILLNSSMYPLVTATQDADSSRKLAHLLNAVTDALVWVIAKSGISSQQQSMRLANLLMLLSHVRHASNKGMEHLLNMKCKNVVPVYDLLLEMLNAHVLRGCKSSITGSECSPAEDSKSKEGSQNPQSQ
Sequence of Thyrotropin receptor (Homo sapiens) (P16473 whole entry, looked up): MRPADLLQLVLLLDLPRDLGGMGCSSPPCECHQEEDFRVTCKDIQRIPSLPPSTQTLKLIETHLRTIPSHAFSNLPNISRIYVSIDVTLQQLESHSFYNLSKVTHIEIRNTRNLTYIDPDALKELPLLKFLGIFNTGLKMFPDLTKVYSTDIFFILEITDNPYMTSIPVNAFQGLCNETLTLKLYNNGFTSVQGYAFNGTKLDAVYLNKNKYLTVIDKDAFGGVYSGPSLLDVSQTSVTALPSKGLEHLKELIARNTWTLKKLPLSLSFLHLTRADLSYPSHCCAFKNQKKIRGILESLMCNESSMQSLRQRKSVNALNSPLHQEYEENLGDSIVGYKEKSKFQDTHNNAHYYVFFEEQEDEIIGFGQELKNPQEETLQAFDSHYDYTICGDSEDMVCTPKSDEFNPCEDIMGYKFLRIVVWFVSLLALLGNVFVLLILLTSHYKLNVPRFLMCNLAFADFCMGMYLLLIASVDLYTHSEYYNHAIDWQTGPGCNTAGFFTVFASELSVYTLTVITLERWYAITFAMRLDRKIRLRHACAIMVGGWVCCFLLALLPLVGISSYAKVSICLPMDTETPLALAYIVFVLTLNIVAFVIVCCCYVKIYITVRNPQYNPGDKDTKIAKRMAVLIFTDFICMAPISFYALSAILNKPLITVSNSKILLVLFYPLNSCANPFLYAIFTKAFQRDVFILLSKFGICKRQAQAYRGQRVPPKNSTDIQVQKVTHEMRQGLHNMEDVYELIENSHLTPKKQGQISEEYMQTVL
Sequence of Estrogen receptor (Homo sapiens) (P03372 whole entry, looked up): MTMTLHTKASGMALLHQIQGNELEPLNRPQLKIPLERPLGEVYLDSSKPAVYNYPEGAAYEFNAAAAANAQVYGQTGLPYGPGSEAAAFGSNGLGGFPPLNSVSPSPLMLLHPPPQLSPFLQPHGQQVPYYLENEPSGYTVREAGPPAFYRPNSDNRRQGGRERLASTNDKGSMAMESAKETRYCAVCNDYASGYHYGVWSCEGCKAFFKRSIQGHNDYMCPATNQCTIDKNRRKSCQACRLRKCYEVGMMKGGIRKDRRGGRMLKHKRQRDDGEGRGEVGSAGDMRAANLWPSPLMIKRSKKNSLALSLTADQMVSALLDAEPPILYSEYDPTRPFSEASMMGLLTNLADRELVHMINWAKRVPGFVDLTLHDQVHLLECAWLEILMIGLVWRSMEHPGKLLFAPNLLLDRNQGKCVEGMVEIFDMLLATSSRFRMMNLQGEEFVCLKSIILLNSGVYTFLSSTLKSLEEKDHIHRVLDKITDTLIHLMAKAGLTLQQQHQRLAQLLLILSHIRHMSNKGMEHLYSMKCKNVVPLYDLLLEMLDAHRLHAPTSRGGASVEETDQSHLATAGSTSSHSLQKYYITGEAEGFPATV
Sequence of Androgen receptor (Homo sapiens) (P10275 whole entry, looked up): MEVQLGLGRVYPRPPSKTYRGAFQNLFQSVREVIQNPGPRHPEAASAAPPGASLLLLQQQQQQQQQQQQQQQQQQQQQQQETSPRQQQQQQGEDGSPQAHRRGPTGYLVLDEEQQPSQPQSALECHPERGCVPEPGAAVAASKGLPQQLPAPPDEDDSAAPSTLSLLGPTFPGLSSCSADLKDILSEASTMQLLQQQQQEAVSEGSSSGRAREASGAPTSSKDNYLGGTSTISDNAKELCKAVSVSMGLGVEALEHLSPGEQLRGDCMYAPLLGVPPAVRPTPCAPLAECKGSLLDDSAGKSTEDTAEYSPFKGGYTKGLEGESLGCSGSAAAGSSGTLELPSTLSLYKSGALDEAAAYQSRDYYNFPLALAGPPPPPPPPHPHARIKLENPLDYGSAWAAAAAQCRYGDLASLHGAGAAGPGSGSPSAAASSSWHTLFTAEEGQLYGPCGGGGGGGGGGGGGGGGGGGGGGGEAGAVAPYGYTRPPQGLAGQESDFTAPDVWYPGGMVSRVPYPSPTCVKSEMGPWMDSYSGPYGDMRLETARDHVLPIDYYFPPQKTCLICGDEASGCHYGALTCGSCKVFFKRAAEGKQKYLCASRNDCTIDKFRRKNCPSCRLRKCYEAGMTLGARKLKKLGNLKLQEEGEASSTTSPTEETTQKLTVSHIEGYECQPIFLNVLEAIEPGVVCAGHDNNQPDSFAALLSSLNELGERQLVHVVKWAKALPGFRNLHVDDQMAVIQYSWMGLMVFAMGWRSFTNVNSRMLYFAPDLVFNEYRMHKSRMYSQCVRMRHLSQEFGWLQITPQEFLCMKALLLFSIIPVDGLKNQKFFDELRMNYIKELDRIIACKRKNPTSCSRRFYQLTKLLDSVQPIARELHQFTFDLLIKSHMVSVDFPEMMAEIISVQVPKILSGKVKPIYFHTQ
Sequence of Thyrotropin-releasing hormone receptor (Homo sapiens) (P34981 whole entry, looked up): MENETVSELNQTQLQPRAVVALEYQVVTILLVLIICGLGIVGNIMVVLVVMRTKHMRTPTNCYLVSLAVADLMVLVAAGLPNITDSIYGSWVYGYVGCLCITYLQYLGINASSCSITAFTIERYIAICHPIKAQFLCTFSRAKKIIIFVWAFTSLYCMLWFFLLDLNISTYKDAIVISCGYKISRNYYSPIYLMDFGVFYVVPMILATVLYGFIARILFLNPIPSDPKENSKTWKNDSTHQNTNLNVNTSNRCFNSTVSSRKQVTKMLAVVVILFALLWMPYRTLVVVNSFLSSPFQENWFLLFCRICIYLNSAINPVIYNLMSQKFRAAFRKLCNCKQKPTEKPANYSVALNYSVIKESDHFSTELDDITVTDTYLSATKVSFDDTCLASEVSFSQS
Sequence of Progesterone receptor (Homo sapiens) (P06401 whole entry, looked up): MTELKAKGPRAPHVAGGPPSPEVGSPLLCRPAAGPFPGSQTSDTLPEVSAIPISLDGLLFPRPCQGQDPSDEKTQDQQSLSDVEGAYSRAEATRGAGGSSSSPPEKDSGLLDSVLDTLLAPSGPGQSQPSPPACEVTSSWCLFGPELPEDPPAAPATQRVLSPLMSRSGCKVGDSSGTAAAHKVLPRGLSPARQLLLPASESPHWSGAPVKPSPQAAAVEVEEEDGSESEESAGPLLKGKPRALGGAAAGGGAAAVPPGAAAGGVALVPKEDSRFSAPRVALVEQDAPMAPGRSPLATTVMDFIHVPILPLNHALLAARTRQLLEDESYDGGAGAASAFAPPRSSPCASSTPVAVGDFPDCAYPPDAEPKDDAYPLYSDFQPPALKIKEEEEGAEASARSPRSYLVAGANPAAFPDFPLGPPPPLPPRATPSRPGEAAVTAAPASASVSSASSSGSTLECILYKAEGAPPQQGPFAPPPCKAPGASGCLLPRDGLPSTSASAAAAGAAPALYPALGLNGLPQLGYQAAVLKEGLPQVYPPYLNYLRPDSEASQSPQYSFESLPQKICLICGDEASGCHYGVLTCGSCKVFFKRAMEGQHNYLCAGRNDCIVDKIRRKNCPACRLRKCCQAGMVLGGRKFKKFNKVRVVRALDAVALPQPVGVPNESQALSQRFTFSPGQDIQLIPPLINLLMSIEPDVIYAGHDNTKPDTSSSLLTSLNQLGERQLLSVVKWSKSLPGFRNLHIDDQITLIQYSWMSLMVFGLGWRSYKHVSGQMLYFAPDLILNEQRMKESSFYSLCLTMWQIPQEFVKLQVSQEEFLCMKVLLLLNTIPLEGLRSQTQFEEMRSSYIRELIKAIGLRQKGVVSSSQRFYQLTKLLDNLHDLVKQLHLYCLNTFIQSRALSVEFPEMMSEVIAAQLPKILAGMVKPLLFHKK

CCOC(=O)c1cnc2c(cnn2CC)c1NN=C(C)C
not listed: [17] | [18] | [19] | [20]
inactive: all other assays above

Cc1cccc(C)c1NC(=O)CC12CCCN1CCC2
not listed: [14] | [19] | [20]
inactive: all other assays above

C=C[Si](OC(C)=O)(OC(C)=O)OC(C)=O
not listed: [1] | [7] | [9] | [14] | [16] | [20]
inactive: all other assays above

CC(C)CCCO
not listed: [3] | [10] | [15] | [18] | [19]
inactive: all other assays above

Nc1ccn([C@@H]2O[C@H](CO)[C@@H](O)C2(F)F)c(=O)n1
not listed: [3] | [7] | [9] | [14] | [15] | [19] | [20]
inactive: all other assays above

CC1=CCC(O)(C(C)C)CC1 (centres undefined)
not listed: [1] | [8] | [9] | [11] | [19]
inactive: all other assays above

Cc1ccc(C(=O)c2ccc(CC(=O)O)n2C)cc1
not listed: [1] | [7] | [8] | [13] | [15] | [20]
inactive: all other assays above

CCCCCC(C)N (centres undefined)
not listed: [1] | [5] | [11] | [15] | [20]
inactive: all other assays above

— PubChem BioAssay (Tox21)
